In test [1] the target is T1, Aspartate--tRNA(Asp/Asn) ligase (Mycobacterium tuberculosis (strain ATCC 25618 / H37Rv)) (UniProt P9WFW3). Note: in the data most compounds retested in dose-response had high values.
T1 sequence (whole entry): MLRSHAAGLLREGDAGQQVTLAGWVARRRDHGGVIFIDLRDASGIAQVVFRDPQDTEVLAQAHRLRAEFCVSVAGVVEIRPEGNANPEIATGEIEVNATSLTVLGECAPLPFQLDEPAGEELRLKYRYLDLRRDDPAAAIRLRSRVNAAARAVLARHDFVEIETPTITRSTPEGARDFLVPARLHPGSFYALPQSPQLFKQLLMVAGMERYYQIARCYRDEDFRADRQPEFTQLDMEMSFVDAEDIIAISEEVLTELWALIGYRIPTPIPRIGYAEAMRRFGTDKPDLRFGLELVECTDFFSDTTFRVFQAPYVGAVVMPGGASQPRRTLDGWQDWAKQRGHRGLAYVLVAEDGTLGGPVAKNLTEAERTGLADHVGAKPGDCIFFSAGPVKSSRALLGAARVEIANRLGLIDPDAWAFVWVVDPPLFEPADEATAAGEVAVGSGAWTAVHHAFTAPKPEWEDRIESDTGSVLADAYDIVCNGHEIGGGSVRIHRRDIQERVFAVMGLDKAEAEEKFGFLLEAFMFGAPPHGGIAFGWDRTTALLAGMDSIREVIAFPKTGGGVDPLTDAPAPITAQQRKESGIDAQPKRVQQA
The test is described as follows: Assay for Asp RNA synthetase-1 from Mycobacterium tuberculosis. Format: functional. On the set-up: scale not given: direction of the effect not stated beside the values. As to conditions: 30 µM.

In test [2] the target is Shiga toxin 2 (Escherichia coli O157:H7) (UniProt P09385+P09386). Briefly: E. coli 0.157:H7 Shiga Toxin SOP - stx2 screening assay. Format: functional. Also on record: scale not given: direction of the effect not stated beside the values. The conditions noted are these: 30 µM.

Structures are written as SMILES.

Regarding `Cc1cc(C)n(CC2CN(CC(=O)Nc3nncs3)CCO2)n1` (stereo not given), the results for the Percent Effect in test [1] and in test [2] were 1.4% and 9.91%, respectively.

Consider `CC1=Nc2c(c(=O)[nH]n2C(C)C)C(c2ccc(F)c(F)c2)S1` (stereo not given), for which the values for the Percent Effect in test [1] and in test [2] were 1.86% and 22.2%, respectively.

For `COc1cccc(N2CCN(Cc3ncc[nH]3)CC2=O)c1`, the results for the Percent Effect in test [1] and in test [2] were 0.446% and -4.16%, respectively.

For the compound `COc1ccc(OC)c(C(O)CN2CC(n3cccn3)C2)c1` (stereo not given), the results for the Percent Effect in test [1] and in test [2] were -0.9% and 21.2%, respectively.

As for `COc1ccc(C(=O)N(C)Cc2cccc(C#N)c2)c(OC)c1OC`, the Percent Effect in test [1] was -1.51%; in test [2] it was 30.3%.

Turning to `COc1ccc(CNCC2CCN(CC(C)O)CC2)c2ccccc12` (stereo not given), the Percent Effect in test [1] was -5.41%; in test [2], -33.8%.

In the case of `O=C(CCc1cscn1)N1CCCC1c1noc(C2CC2)n1` (stereo not given), the results for the Percent Effect in test [1] and in test [2] were -1.43% and 22.4%, respectively.

For the compound `O=C(CN(Cc1ccccc1)CC1CCOCC1)Nc1nccs1`, the figures for the Percent Effect in test [1] and in test [2] were 2.07% and -19%, respectively.

Turning to `Cc1nc(C)n(CC2CCCCN2CC(=O)N(C)Cc2ccco2)n1` (stereo not given), the results for the Percent Effect in test [1] and in test [2] were 1.76% and 3.6%, respectively.

Consider `Cc1nccc(-c2cccc(NCC(=O)N3CCc4sccc4C3)c2)n1`, for which the Percent Effect in test [1] was -0.955%; in test [2], 8.31%.

With `C[C@@H]1CN(C(=O)NC2CC2)C[C@]12CCN(c1ccsc1)C2=O`, the Percent Effect in test [1] is 2.34%; in test [2] it was -3.08%.

In the case of `Cn1nc(CNC(=O)C2CC2)cc1C1CC1`, the Percent Effect in test [1] is -2.99%; in test [2] it was -14.8%.

For `O=C(NCCc1ccccn1)NC1CCN(c2ncccn2)CC1`, the values for the Percent Effect in test [1] and in test [2] were 1.19% and -12.3%, respectively.

Take `COc1ccc(C2(CNC(C)c3nnc(C)o3)CCCCC2)cc1` (stereo not given): the Percent Effect in test [1] was 2.67%; in test [2], -2.63%.

As for `O=C(NCC1CC1)[C@H]1C[C@H]2OCC[C@H]2N(CCc2ccccc2)C1`, the Percent Effect was found to be 3.44% in test [1] and 2.56% in test [2].

On to `CC(C)Oc1cccc(C(=O)C2CCCN(C(=O)c3ncn[nH]3)C2)c1` (stereo not given), for which the results for the Percent Effect in test [1] and in test [2] were 0.948% and -0.343%, respectively.

As for `O=S(=O)(NCc1ccccc1Cn1cncn1)C1CCCC1`, the Percent Effect in test [1] was 1.56%; in test [2] it was -9.86%.

As for `c1ccc(N2CCCC3(COCCN(c4nccs4)C3)C2)nc1` (stereo not given), the Percent Effect was 3.08% in test [1] and -3.13% in test [2].

Take `CN(Cc1cnn(C)c1)C(=O)Cn1c(CS(C)(=O)=O)nc2ccccc21`: the Percent Effect in test [1] is -0.869%; in test [2], 1.77%.

On to `CCn1cnnc1CNC(=O)CCC(=O)c1ccc2c(c1)OCCO2`, for which the results for the Percent Effect in test [1] and in test [2] were 4.55% and 13.7%, respectively.

Turning to `CC(C)c1ncc2c(n1)CN(Cc1nc(-c3cccs3)no1)CC2`, the Percent Effect in test [1] was 0.321%; in test [2], 13.1%.

As to `CCCn1c(C)c(CC(=O)N(C)CCOC)c2c1CC(C)(C)CC2=O`, the Percent Effect in test [1] is 1.4%; in test [2], -6.17%.

With `O=C(Nc1cnn(CCN2CCOCC2)c1)c1ccccc1O`, the Percent Effect in test [1] was -0.989%; in test [2], -13.8%.

`CCc1cnc(CN(C(C)=O)C2CCN(CCc3cccs3)C2)o1` (stereo not given): the Percent Effect was -1.49% in test [1] and 21.4% in test [2].

In the case of `Cc1nn(C)cc1C(=O)Nc1cccc(CN2CCC(CO)CC2)c1`, the Percent Effect in test [1] was 3.06%; in test [2] it was -101%.

As to `O=C(CCc1ccccc1)C1CCCN(C(=O)c2ncc(F)cc2F)C1` (stereo not given), the Percent Effect stood at 7.65% in test [1] and 2.26% in test [2].

For `C[C@@H]1C(=O)NC[C@H]2CN(CCc3ccccc3)C[C@H]21`, the Percent Effect was 4.21% in test [1] and -4.99% in test [2].

Turning to `O=S(=O)(CCCN1CCCC1Cn1cccn1)c1ccccc1` (stereo not given), the Percent Effect in test [1] was -2.01%; in test [2], -4.23%.

Consider `c1cnnc(N2CCCC2CNCc2nc(-c3ccsc3)no2)c1` (stereo not given), for which the figures for the Percent Effect in test [1] and in test [2] were -0.433% and -0.726%, respectively.

Turning to `CCc1nc(CN(C)C2CCN(CCc3ccccn3)C2)no1` (stereo not given), the Percent Effect is 8.1% in test [1] and -35.9% in test [2].

As for `Cc1cccc(NC(=O)NCCCn2nc3ccccn3c2=O)c1C`, the Percent Effect is 3.46% in test [1] and 19.3% in test [2].

`Cc1ncccc1OC1(C(=O)NCCCN2CCOCC2)CCNCC1`: the Percent Effect is 1.19% in test [1] and -8.28% in test [2].

Consider `c1ccc(-c2nnc(CNCCn3cccn3)o2)cc1`, for which the Percent Effect in test [1] is -5.08%; in test [2], 0.764%.

As for `Cc1nc(C2CCCN(C(=O)COCc3ccccc3Cl)C2)no1` (stereo not given), the Percent Effect in test [1] was 1.96%; in test [2], 5.07%.

Take `CN1CCC/C1=N\S(=O)(=O)c1ccc(NC(=O)c2ccc(F)cc2)cc1`: the Percent Effect in test [1] was 4.61%; in test [2], -109%.

As for `NC(=O)C1CN(C(=O)Nc2cc(Cl)cc(Cl)c2)CCO1` (stereo not given), the Percent Effect in test [1] came out at 1.82%; in test [2], 8.74%.

`CCCn1nc2c(cc1=O)CN(CCS(C)(=O)=O)CC2`: the Percent Effect in test [1] worked out at 5.96%; in test [2] it was 0.931%.

Take `O=C(c1ccc(Cl)cc1)N1CCCn2nnc(Cn3cccn3)c2C1`: the Percent Effect in test [1] is -1.14%; in test [2] it was -4.47%.

For the compound `O=C(CN1CCc2cncnc2C1)NCCOc1ccccc1`, the Percent Effect in test [1] worked out at 0.955%; in test [2], 21.9%.

For the compound `Cn1cccc1CCC(=O)N1CCC2(CC1)c1ccccc1CC2O` (stereo not given), the values for the Percent Effect in test [1] and in test [2] were 2.11% and -22.3%, respectively.

For the compound `Cc1nc(C)n(CC2CCCN2Cc2nc(C3CC3)no2)n1` (stereo not given), the Percent Effect in test [1] was 0.278%; in test [2], -16.4%.

Consider `CC(C(=O)NCCCn1ccnc1)n1cc(Br)cn1` (stereo not given), for which the figures for the Percent Effect in test [1] and in test [2] were 3.33% and -54.3%, respectively.

As to `COCC(=O)N1Cc2cn(C)nc2C(COc2cccnc2)C1` (stereo not given), the Percent Effect in test [1] was 0.598%; in test [2] it was -21.7%.

As for `COc1ccc(OCC(=O)NS(=O)(=O)c2cc(F)ccc2F)cc1`, the Percent Effect is -1.01% in test [1] and -20.6% in test [2].

On to `CC(=O)N1C[C@H](NC(=O)c2cscn2)[C@@H]2OCCC[C@@H]21`, for which the results for the Percent Effect in test [1] and in test [2] were -2.64% and 6.1%, respectively.

For the compound `COCCOc1ccccc1CNCc1c(C)nn(C)c1N(C)C`, the Percent Effect was determined as 2.62% in test [1] and 23.1% in test [2].

Turning to `COc1ccc2c(c1)CCCN2Cc1nc2c(cnn2C)c(=O)[nH]1`, the Percent Effect in test [1] is -4.23%; in test [2], -5.78%.

For `CN(c1ccc(C(C)(C)C)cc1)S(=O)(=O)c1cc(C(=O)O)cs1`, the Percent Effect in test [1] came out at 1.85%; in test [2], 12.9%.

For `CCC(O)CN1CCN(C(=O)c2sccc2OC)CC1` (stereo not given), the Percent Effect in test [1] was 0.995%; in test [2], -39.9%.

As for `O=C(NCCNc1ccccn1)N1CCSCC1`, the Percent Effect in test [1] is -5.89%; in test [2] it was 16.3%.

The record behind these values is ChEMBL document CHEMBL3988442, “University of Dundee, Small-Polar-MMV Screening Library” (2021).
